Reference: the supplement of paper PMC9948646
Unmarked numbers belong to inactive results.

Test system: gramicidin D channels in DC22:1PC lipid vesicles (bilayer-modifying potency)
Assay: initial Tl+ fluorescence quench rate relative to no-drug control (NormRate, gramicidin monomer-dimer shift) (ratio (fold of control)); higher = stronger bilayer-modifying effect (equilibrium shifted toward conducting dimers), active = 1.5 or more
Conditions: 10 µM; lipid concentration 50 µM; temperature: 25 °C
Method: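 Stopped-flow fluorescence quench assay: ANTS-loaded DC22:1PC large unilamellar vesicles doped with gramicidin D (1:2000), 50 µM lipid, equilibrated 10 min with 10 µM drug (0.1% DMSO), mixed with Tl+ quench buffer at 25°C. Initial quench rate (Tl+ influx) was fitted with a modified stretched exponential and normalised to the no-drug control rate (NormRate); duplicates from two independent LUV preparations (triplicates for 7 drugs).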

Row | Compound | initial Tl+ fluorescence quench rate
1 | NS(=O)(=O)c1cccc(-c2ccc3ncc(N4CCOCC4)nc3c2)c1 | 1.41
2 | COc1cccc(NC(=O)c2c(NC(=O)c3cccnc3)sc3c2CCC3)c1 | 1.55 (active)
3 | COc1ccc(-c2cc(NC(=O)c3ccc(F)cc3Cl)ccc2OC)cc1 | 2.04 (active)
4 | O=C(Nc1nnc(-c2ccc(Cl)s2)o1)c1ccc(Cl)s1 | 1.27
5 | Cc1nc(-c2ccccn2)nc(N2CC[C@@H](Cc3ccccc3)C2)c1Cl | 3.57 (active)
6 | O=C(Nc1nnc(S)s1)c1cc(Br)ccc1Cl | 1.2
7 | CCC(=O)Nc1ccccc1C(=O)Nc1ccccn1 | 1.12
8 | CN1CCCN([C@H](c2ccccc2)c2ccc(Cl)cc2)CC1 | 1.43
9 | FC(F)(F)c1nnc2ccc(Cl)nn12 | 1.02
10 | [H]/N=C(/N)Nc1ccc(-c2ccc(-c3ccc(N=C(N)N)c(Cl)c3)o2)cc1Cl | 1.59 (active)
11 | CCCCOC(=O)Nc1cc2nc(C3CCCCC3)[nH]c2cc1N1CCCC1 | 1.33
12 | O=C(Nc1ccc(F)c(-c2nc3cc(-c4ccccc4)cnc3[nH]2)c1)N1CCCC1 | 1.72 (active)
13 | N#Cc1ccc(-c2cnc(N)c(-c3ccc(C(N)=O)cc3)n2)cc1 | 1.28
14 | O=C(Nc1cccc(-c2ccc(NCCCN3CCCC3)nc2)c1)c1ccccc1 | 1.2
15 | CC(C)=CCC/C(C)=C\CNCCN[C@H]1[C@@H]2C[C@H]3C[C@@H](C2)C[C@@H]1C3 | 1.66 (active)
16 | COc1ccccc1[C@H](C)NCC(=O)Nc1cc(C(F)(F)F)ccc1Cl | 1.17
17 | c1ccc(Oc2ccc(-c3cc(N4CCOCC4)[nH]n3)cc2)cc1 | 2.4 (active)
18 | Nc1ncnc2c1ncn2C[C@@H](O)[C@@H](O)C(=O)O | 1.05
19 | Cc1cc(Cl)c(S(=O)(=O)N2CCCC2)cc1OCC(=O)NC1CCCCC1 | 1.19

Row | Compound | initial Tl+ fluorescence quench rate
20 | Cc1ccc(S(=O)(=O)N2CCN(C(=O)c3cc(-c4ccccc4)[nH]n3)CC2)cc1 | 1.38
21 | CC(=O)N(CCN(C(=O)c1ccc(F)cc1)c1ccccc1)c1ccccc1 | 1.14
22 | Cc1[nH]c2cc(F)cc(F)c2c(=O)c1-c1ccc(Oc2ccc(OC(F)(F)F)cc2)cc1 | 1.11
23 | O=C(CN1CCOCC1)Nc1ccc2ncnc(Nc3ccc(OCc4cccc(F)c4)c(Cl)c3)c2c1 | 6.71 (active)
24 | CCOc1ccc(-c2nc(NC(=O)CS(=O)(=O)c3ccccc3)sc2C)cc1 | 3.58 (active)
25 | COc1nc2ccc(Br)cc2cc1[C@@H](c1ccccc1)[C@@](O)(CCN(C)C)c1cccc2ccccc12 | 6.48 (active)
26 | O=C(Nc1ccccc1-c1nc2c(C(=O)O)cccc2o1)c1ccccc1 | 1.34
27 | O=C(c1ccc(NCCO)cc1)[C@H]1C[C@H]1c1ccc(Cl)cc1 | 3.55 (active)
28 | CN1CCN(c2cc(-c3ccc(F)cc3)nc(-c3ccncc3)n2)CC1 | 1.18
29 | Cc1ccccc1CN1CCC(O)(c2ccc(Cl)c(C(F)(F)F)c2)CC1 | 1.14
30 | C[C@H]1CS(=O)(=O)CCN1/N=C/c1ccc([N+](=O)[O-])o1 | 1.02
31 | Cc1ccc(NC(=O)C[C@@H]2COc3ccccc3O2)cc1Cl | 2.24 (active)
32 | CCCc1ccc(S(=O)(=O)Nc2ccc(CN3CCN(CC4CC4)CC3)cc2)cc1 | 1.42
33 | Cc1ccc(-c2nc(CN(Cc3ccccn3)C(C)C)cs2)o1 | 1.21
34 | CC(=O)NC[C@H]1CN(c2ccc(N3CCSCC3)c(F)c2)C(=O)O1 | 1.09
35 | COC(=O)c1c(NC(=O)c2cc3ccccc3oc2=O)sc2c1CCN(Cc1ccccc1)C2 | 1.04
36 | CCn1ncc2c(NC3CCOCC3)c(CNC(=O)c3ccnn3C)c(C)nc21 | 1.07
37 | CO[C@H]1/C=C/O[C@@]2(C)Oc3c(C)c(O)c4c(O)c(/c(=C/NN5CCN(C)CC5)c(O)c4c3C2=O)=N\C(=O)/C(C)=C\C=C/[C@H](C)[C@H](O)[C@@H](C)[C@@H](O)[C@@H](C)[C@H](OC(C)=O)[C@@H]1C | 1.34
38 | COc1ccc2nccc(NC(=O)C3CCN(CCc4ccc(Cl)cc4)CC3)c2n1 | 1.09
